# Pf Dd2 growth – blocks growth of Plasmodium falciparum Dd2 parasites. P. falciparum Dd2 growth, SYBR Green, 72 h; stronger effect = lower value. activity change, % at 10 µM. actives 2.3% (n = 94,000); in the data active = activity change below about -80%
# Tcruzi prolif – T. cruzi proliferation inhibition. T. cruzi beta-gal in NIH3T3, GalScreen luminescence, 90 h. inhibition, % at 8.34 µM. actives 5.9% (n = 77,000). AID 624255;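 active = mean inhibition above about 93%, with at least 55% of replicates each passing it, limit read from the data, passing the limit was not always enough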
# C diff growth – C. difficile growth inhibition; Clostridium difficile clinical isolate growth, OD600, 24 h; stronger effect = lower value; growth activity, negative = inhibition, % at 16 µg/mL (by protocol); actives 0.25% (n = 86,000);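 active = mean growth activity at or below -80% and every replicate also at or below -80%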
# A number is an active result; . = inactive; ? = inconclusive; / = not tested or not shown; ! = not active in a repeat. Only some compounds are listed: those with a hit (about 6.8% of all), similar ones and a draw of the others.
SMILES,Pf Dd2 growth,Tcruzi prolif,C diff growth
C[C@H]1CCCCO[C@H](CN(C)S(=O)(=O)c2ccc(F)cc2)[C@@H](C)CN([C@@H](C)CO)C(=O)c2cc(NC(=O)Cc3ccccc3)ccc2O1,-89.3,.,/
CCCC(=O)Nc1ccc2c(c1)OC[C@@H](C)N(Cc1ccc(F)cc1)C[C@@H](C)[C@H](OC)CN(C)C2=O,-87,/,.
N#C[C@H]1[C@H](c2ccccc2-c2cccc(F)c2)[C@@H](CO)N1C(=O)NC1CCCC1,.,/,.
C[C@@H]1CN([C@@H](C)CO)C(=O)c2cc(NS(=O)(=O)c3ccccc3)ccc2O[C@@H]1CN(C)Cc1ccc(C(F)(F)F)cc1,.,.,.
C[C@H]1CN([C@@H](C)CO)C(=O)c2cccc(NS(=O)(=O)c3ccccc3)c2O[C@H]1CN(C)Cc1ccc(C(=O)Nc2ccccc2N)cc1,-88.2,/,.
C[C@@H]1CN([C@H](C)CO)C(=O)Cc2cc(NC(=O)Nc3ccc(C(F)(F)F)cc3)ccc2O[C@H]1CN(C)C(=O)Nc1cccc2ccccc12,-84.6,.,.
Cn1cnc(CCNC(=O)C[C@H]2CC[C@@H]3[C@H](COC[C@H](O)CN3C(=O)Nc3ccccc3)O2)c1,.,.,.
COc1ccc(NC(=O)N(C)C[C@@H]2Oc3c(NC(=O)NC4CCCCC4)cccc3C(=O)N([C@H](C)CO)C[C@@H]2C)cc1,.,.,.
COc1cccc(C#Cc2ccc([C@@H]3[C@@H](C#N)N(C(=O)C4CCCCC4)[C@H]3CO)cc2)c1,-91,.,.
CS(=O)(=O)N1CC2(C1)[C@@H](c1ccccc1)[C@@H](CO)N2CC1CC1,.,/,.
COc1ccc(-c2ccc([C@@H]3[C@H](C#N)N(C(=O)C4CC4)[C@H]3CO)cc2)cc1,.,.,.
C[C@H](CO)N1C[C@H](C)[C@H](CN(C)C(=O)NC2CCCCC2)Oc2cc(C#Cc3ccc(F)cc3)ccc2S1(=O)=O,.,.,.
COc1ccc(CN2CC3(C2)CN(Cc2ccc4c(c2)OCO4)[C@H](CO)c2[nH]c4cc(OC)ccc4c23)cc1,-86.9,/,.
Cc1noc(C)c1S(=O)(=O)N(C)C[C@@H]1OCCCC[C@@H](C)Oc2ccc(NC(=O)Nc3ccc(F)cc3)cc2C(=O)N([C@@H](C)CO)C[C@H]1C,.,.,.
C[C@@H]1CN([C@H](C)CO)C(=O)Cc2cc(NS(=O)(=O)c3ccc(F)cc3)ccc2O[C@@H]1CN(C)C(=O)Nc1ccc(F)cc1,.,.,.
CN(C)Cc1cn(CC[C@@H]2CC[C@H](NS(=O)(=O)c3ccccc3)[C@H](CO)O2)nn1,/,/,.
C[C@H](NC(=O)N(C)C[C@H]1OCc2ccccc2-c2c(n(C)c3ccccc23)C(=O)N([C@@H](C)CO)C[C@@H]1C)c1ccccc1,-81,.,.
CO[C@H]1CN(C)C(=O)c2ccc(NC(=O)C3CC3)cc2OC[C@H](C)N(Cc2cc(F)ccc2F)C[C@@H]1C,.,.,/
C[C@H](CO)N1C[C@H](C)[C@H](CN(C)Cc2ccc(C(=O)Nc3ccccc3N)cc2)Oc2ccc(NC(=O)NC3CCCCC3)cc2CC1=O,?,/,.
CCCN(C)C[C@H]1Oc2cc(-c3cccnc3)ccc2S(=O)(=O)N([C@@H](C)CO)C[C@H]1C,.,.,.
CCNC(=O)[C@H]1[C@H](CO)[C@H]2Cn3c(cccc3=O)[C@@H]1N2CC1CCOCC1,.,/,.
C[C@H](CO)N1C[C@H](C)[C@H](CN(C)C(=O)Cc2ccncc2)Oc2cc(C3=CCCCC3)ccc2S1(=O)=O,.,.,.
C[C@@H]1CN([C@@H](C)CO)C(=O)c2c(c3ccccc3n2C)-c2ccccc2CO[C@@H]1CN(C)S(=O)(=O)c1ccc(C(F)(F)F)cc1,-89,/,.
C[C@@H]1CN([C@H](C)CO)C(=O)c2cc(NS(=O)(=O)c3ccc(Cl)cc3)ccc2O[C@@H](C)CCCCO[C@H]1CN(C)C(=O)Nc1ccc(C(F)(F)F)cc1,.,.,.
C[C@@H]1CCCCO[C@H](CN(C)C(=O)Nc2ccc(C(F)(F)F)cc2)[C@H](C)CN([C@H](C)CO)C(=O)c2cc(NS(C)(=O)=O)ccc2O1,.,.,.
SMILES,Pf Dd2 growth,Tcruzi prolif,C diff growth
O=C(c1ccccn1)N1CC[C@@H]2[C@H](CO)Nc3ccc(C#Cc4ccccc4)cc3[C@@H]21,.,.,.
C[C@@H]1CCCCO[C@@H](CN(C)C(=O)Nc2ccc(C(F)(F)F)cc2)[C@H](C)CN([C@@H](C)CO)C(=O)c2cc(NS(=O)(=O)c3cccs3)ccc2O1,.,.,.
C[C@H](NC(=O)C[C@H]1C[C@H]2c3cc(NC(=O)Cc4ccncc4)ccc3O[C@H]2[C@H](CO)O1)c1ccccc1,.,.,/
Cc1ccc(S(=O)(=O)N(C)C[C@H]2OCCCC[C@@H](C)Oc3ccc(NC(=O)Nc4ccc5c(c4)OCO5)cc3C(=O)N([C@@H](C)CO)C[C@H]2C)cc1,.,/,/
Cc1noc(C)c1NC(=O)N(C)C[C@@H]1OCCCC[C@@H](C)Oc2ccc(NC(=O)Nc3cccc4ccccc34)cc2C(=O)N([C@@H](C)CO)C[C@@H]1C,.,/,.
COc1ccc(S(=O)(=O)N(C)C[C@@H]2Oc3ccc(NS(=O)(=O)c4ccc(Cl)cc4)cc3CC(=O)N([C@@H](C)CO)C[C@@H]2C)cc1,-82.5,.,.
COc1cccc(CN2CC3(C2)CN(C(=O)Nc2ccc(F)cc2)[C@H](CO)c2c3c3ccc(OC)cc3n2C)c1,.,/,.
COc1ccc(C#Cc2ccc([C@H]3[C@H](CO)N4CCCCN(Cc5ccccc5F)C[C@@H]34)cc2)cc1,.,.,-97.1
COc1ccccc1S(=O)(=O)N(C)C[C@@H]1OCc2ccccc2-c2c(n(C)c3ccccc23)C(=O)N([C@H](C)CO)C[C@@H]1C,-93.9,.,.
CCCNC(=O)Nc1ccc2c(c1)C(=O)N(C)[C@H]1CC[C@H](CC(=O)Nc3ccccc3F)O[C@@H]1CO2,.,.,.
C[C@@H]1CN([C@H](C)CO)C(=O)Cc2cc(NS(=O)(=O)c3ccc(Cl)cc3)ccc2O[C@@H]1CN(C)Cc1ccc(C(=O)Nc2ccccc2N)cc1,-84.9,/,.
Cc1noc(C)c1S(=O)(=O)Nc1ccc2c(c1)C(=O)N([C@@H](C)CO)C[C@@H](C)[C@@H](CN(C)S(=O)(=O)c1ccccc1)OCCCC[C@@H](C)O2,.,.,.
CC(C)C(=O)Nc1ccc2c(c1)C(=O)N(C)[C@@H]1CC[C@@H](CC(=O)N[C@@H](C)c3ccccc3)O[C@@H]1CO2,.,.,.
C[C@@H]1CN([C@H](C)CO)C(=O)c2cccc(NC(=O)Nc3ccccc3)c2O[C@@H]1CN(C)Cc1ccc(C(=O)Nc2ccccc2N)cc1,-90.8,.,.
COc1ccc(S(=O)(=O)N(C)C[C@H]2Oc3c(NS(=O)(=O)c4cn(C)cn4)cccc3C(=O)N([C@@H](C)CO)C[C@@H]2C)cc1,.,.,.
COc1ccc2c3c(n(C)c2c1)[C@H](CO)N(C(=O)Nc1ccc(F)cc1)CC31CCN(C(=O)c2ccc3c(c2)OCO3)CC1,-88.2,/,.
O=C(O)[C@H]1[C@H](CO)[C@H]2Cn3c(ccc(-c4cncnc4)c3=O)[C@H]2N1C(=O)C1CCCCC1,/,.,.
Cc1cccc(-c2ccc([C@@H]3[C@H](CO)N4CCCCN(C(=O)c5ccncc5)C[C@@H]34)cc2)c1,.,.,.
C[C@@H]1CN([C@H](C)CO)C(=O)c2cc(NC(=O)Nc3ccc(C(F)(F)F)cc3)ccc2O[C@@H](C)CCCCO[C@H]1CN(C)C(=O)Nc1ccc(F)cc1,.,.,.
C[C@H](CO)N1C[C@H](C)[C@H](CN(C)S(=O)(=O)c2ccc(F)cc2)OCCCC[C@H](C)Oc2ccc(NC(=O)NC3CCCCC3)cc2C1=O,.,.,.

# Source: PubChem BioAssay
